TDP1 block: blocks human tyrosyl-DNA phosphodiesterase 1. Q9NUW8. recombinant TDP1, AlphaScreen DNA substrate cleavage. Potency, µM (highest dose often 130 µM), actives largely listed as inhibitors. 0.28% of 350,000 active. AID 485290; further: nearly all actives have a fitted effect of over 40% in size
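Here, a 5' biotin and 3' phosphotyrosine-FITC DNA oligonucleotide reports Tdp1 activity: intact substrate bridges AlphaScreen beads, while cleavage leaves a 3' phosphate and drops signal. All incubations at room temperature.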
G9a block: inhibitors of human histone lysine methyltransferase G9a; Potency, µM (top dose mostly 102 µM), usual class: inhibitors; 8.8% of 350,000 active; G9a H3K9 monomethylation, AlphaScreen, 2 h; further: nearly all actives have a fitted effect of over 75% in size
Target sequence (Q96KQ7 913-1193 limits assumed): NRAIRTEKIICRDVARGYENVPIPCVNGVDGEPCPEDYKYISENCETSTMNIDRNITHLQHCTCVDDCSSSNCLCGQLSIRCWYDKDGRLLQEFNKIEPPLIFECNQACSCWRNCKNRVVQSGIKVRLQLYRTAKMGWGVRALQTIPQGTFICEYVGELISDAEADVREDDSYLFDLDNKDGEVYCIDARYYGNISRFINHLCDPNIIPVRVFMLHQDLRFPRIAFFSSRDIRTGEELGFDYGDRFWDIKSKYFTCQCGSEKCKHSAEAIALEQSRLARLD
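Readings reflect AlphaScreen signal from monomethyl-H3K9 antibody detection. HMT at 20 nM; substrate b-H3K9 500 nM; cofactor SAM 20 uM; 2 h RT reaction; compounds tested as titrations in qHTS with 15 min preincubation.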
BAZ2B inh: BAZ2B (human) inhibition; Potency, µM (titrated, usually from 114 µM), most hits filed as inhibitors; 4.4% of 360,000 active; AlphaScreen BAZ2B-H3K14Ac peptide displacement; further: nearly all actives have a fitted effect of over 60% in size
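Inhibition is scored as reduced AlphaScreen emission. The BAZ2B/b-H3(5-23)K14Ac complex (50 nM each) in PBS pH 7.4, 0.01% Tween-20 meets compound (up to 110 uM) for 30 min at RT before bead addition.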
Sfp inh: blocks B. subtilis Sfp PPTase activity; Q9F4F7; Biochemical Sfp PPTase activity, qHTS; Potency, µM, hits mostly inhibitors; 3.5% of 310,000 active; AID 1490;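 further: the enzyme is Sfp with the accession as filed and its product quenches rhodamine fluorescence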
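Sfp 15 nM + cpd, 15 min RT; start w/ rhodamine-CoA 5 uM, BHQ-2-YbbR 12.5 uM (final); 50 mM Hepes pH 7.6, 10 mM MgCl2, 0.01% NP-40, 0.01% BSA; read 525/598 nm at 0 and 30 min.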
HP1b chromo inh: HP1-beta chromodomain-methylated histone interaction inhibition; Potency, µM (doses to about 114 µM), most hits filed as inhibitors; AID 540317; P83916; 0.56% of 390,000 active; AlphaScreen HP1-beta / biotin-H3K9me3 peptide binding; further: nearly all actives have a fitted effect of over 70% in size
Target sequence (P83916 whole entry, looked up): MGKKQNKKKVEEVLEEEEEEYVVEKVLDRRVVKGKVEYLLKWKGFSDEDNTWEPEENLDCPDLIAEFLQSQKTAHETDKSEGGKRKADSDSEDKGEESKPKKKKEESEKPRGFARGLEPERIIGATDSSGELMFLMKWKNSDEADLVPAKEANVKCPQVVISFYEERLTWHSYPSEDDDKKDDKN
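Compound inhibition of the preformed complex between 50 nM HP1-beta and 50 nM biotinylated H3K9me3 peptide was read by AlphaScreen. Buffer was PBS pH 7.4 with 0.01% Tween-20. Incubations ran 30 min at room temperature, with 10 ug/mL donor/acceptor beads.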
JMJD2A Tudor: inhibitors of human JMJD2A Tudor domain. O75164. AlphaScreen JMJD2A-Tudor / H3K4me3 peptide binding. Potency, µM (doses to about 114 µM), hits mostly inhibitors. 4.4% of 390,000 active; further: nearly all actives have a fitted effect of over 50% in size
Numbers stand for hits; i = inactive; ? = inconclusive; nt = no result shown; [ ] = another dose, or the depositor's remark. Compounds with a hit are over-represented: about 12% of the library has one in this group of screens. The call rests on the fitted dose curve; in most records, active means well fitted curve in the direction sought with a large enough effect; inconclusive means small, poorly fitted or top-dose-only effect, or another doubt; inactive means no such curve, though single readings can be large; an effect the other way counts as inactive or inconclusive.

SMILES | TDP1 block | G9a block | BAZ2B inh | Sfp inh | HP1b chromo inh | JMJD2A Tudor
O=C(NC(=S)NCCN1CCOCC1)c1ccc(F)cc1 | i | i | i | i | i | i
O=C(CCNc1ccccc1)c1cccc([N+](=O)[O-])c1 | i | 18µM | ? | i | i | ?
CCS(=O)(=O)c1cc([N+](=O)[O-])c(Sc2ccccc2NC(C)=O)s1 | i | 1.1µM | i | 0.45µM | i | 20µM
CN=c1scc(-c2ccccc2F)n1/N=C/c1ccc[nH]1 | i | 17.8µM | 31.6µM | i | 39.8µM | 50.1µM
CC1CC(C)CN(C(=O)Cn2ncc3c([nH]c4ccccc43)c2=O)C1 (centres undefined) | i | i | i | i | i | 25µM
Oc1cc2c(cc1O)[C@@H](c1ccccc1)CNCC2 | i | 8.9µM | i | 20µM | i | i
CCCCn1cc(S(=O)(=O)c2ccc(C)cc2)c(=O)c2cc(F)c(N3CCCCC3)cc21 | i | i | i | nt | i | i
O=[N+]([O-])C1=CC=C2C(=NC3(CCCCC3)N2O)C1=NCCc1ccccc1 | i | 7.1µM | i | i | i | i[11.4 µM]
Cc1cc(C#N)c(C)n1-c1cc(S(=O)(=O)N2CCOCC2)ccc1N1CCCC1 | i | 6.31µM | i | 39.8µM | i | ?
Cc1ccc(CC2S/C(=C(/C#N)C(=O)NCc3ccco3)N(c3ccccc3)C2=O)cc1 (centres undefined) | i | i | i | i | i | i
COc1cc(/C=N/NC(=O)c2cccs2)ccc1O | nt | nt | i | i | i | i
CCC(/C=C1\Oc2ccc(OC)cc2N1C)=C\c1sc2ccccc2[n+]1CCCS(=O)(=O)[O-] | nt | nt | nt | nt | i | i
O=C(Cc1cccc([N+](=O)[O-])c1)NCc1nc2cccnc2n1Cc1ccc(F)cc1 | i | i | i | nt | i | i
CCn1c(SCC(=O)Nc2ccc(N(C)C)cc2)nnc1C1CC1 | i | 40µM | i | i | i | i
COc1ccc(C(C(=O)NC2CCCC2)N(C(=O)CNC(=O)c2ccco2)c2cccnc2)cc1 (centres undefined) | i | i | i | i | i | i
COc1ccc(OCCCC(=O)Nc2cc(S(=O)(=O)N3CCCCC3)ccc2C)cc1 | i | i[2.33 µM] | i | nt | i | i
OCCN(CCO)c1ccc(C(c2ccc(Cl)cc2)c2ccc(N(CCO)CCO)cc2Cl)c(Cl)c1 | i | ? | ? | i | i | ?
O=C1CCCC(O)=C1Sc1ccccc1C(=O)O | nt | 25µM | 79µM | 56µM | 25µM | 22µM
O=C(COC(=O)c1ccc(Cl)cc1O)Nc1cccnc1Cl | i | 50µM | i | i | i | i
COCCCn1c(=N)c(S(=O)(=O)c2ccccc2)cc2c(=O)n3cc(C)ccc3nc21 | nt | i | i | nt | i | i
CCOC(=O)C(=O)Nc1c(C(=O)Nc2cccc(F)c2)oc2ccccc12 | i | i | i | nt | i | i
CON(C)S(=O)(=O)c1cccc(C(=O)Nc2ccc(S(=O)(=O)NC3=NCCCCC3)cc2)c1 | i | 50µM | i | nt | i | i
Cc1cc(C)cc(-n2c3nc4ccccc4nc3c3c(=O)n(Cc4ccco4)cnc32)c1 | i | ? | 50µM | 7.1µM | i | i
O=C(OCCNc1ncc(C(F)(F)F)cc1Cl)c1ccc(S(=O)(=O)N2CCOCC2)cc1 | i | i | i | i | i | i
COc1cccc(/C=N/NC(=O)c2oc3nc(-c4ccccc4)cc(-c4ccco4)c3c2N)c1 | nt | 31.6µM | i | i | i | i
SMILES | TDP1 block | G9a block | BAZ2B inh | Sfp inh | HP1b chromo inh | JMJD2A Tudor
COc1ccc(C2NC3=C(CCCC3)C(C#N)(C#N)C2(C#N)C#N)cc1 (centres undefined) | i | 8.91µM | i | 56.2µM | nt | nt
COc1ccc(-c2nc(CSCC(=O)NC3CCCc4ccccc43)c(C)o2)cc1OC (centres undefined) | i | 44.7µM | ? | i | i | ?
CCCCC(=O)Nc1nnc(C2=COCCO2)o1 | i | 50.1µM | ? | ? | i | i
S=C(NCCCN1CCOCC1)Nc1ccc(-c2nc3ccccc3[nH]2)cc1 | i | 32µM | nt | 35µM | i | i
Cc1cc2c(s1)c1cnn(Cc3ccc(F)c(C)c3)c(=O)c1n2C | nt | nt | nt | nt | nt | i
C/C(CC1CC(C)(C)OC1=O)=N\NC(N)=S (centres undefined) | i | 32µM | ? | 35µM | i | 7.1µM
COc1cc(/C=C2\SC(=O)NC2=O)ccc1Oc1ccc([N+](=O)[O-])cc1[N+](=O)[O-] | i | 10µM | 45µM | 56µM | ? | 35µM
Cn1nnnc1SCC(=O)c1ccco1 | i | ? | i | ? | i | i
CCOc1ccc(NC(=S)N2CCCN(Cc3cc(C)ccc3C)C2)cc1 | i | i | i | i | i | ?
Clc1ccc(C(c2ccccc2Cl)C(Cl)Cl)cc1 (centres undefined) | i | i | i | i | i | i
O=C(NC1CCCCC1)C(c1cccnc1)N(C(=O)c1ccc(Cl)nc1)C1CCCCC1 (centres undefined) | i | i | i | i | i | i
CC(C)(Oc1ccc(Cl)cc1)C(=O)NCc1n[nH]c(=O)c2ccccc12 | i | i[0.501 µM] | i | nt | i | i
COc1ccc(C(=O)Nc2ccccc2C(=O)N2CCCCCC2)cc1OC | i | i | i | i | i | i
Cc1cc(C(=O)NN=C2CCCC2)c2ccccc2n1 | i | i | i | nt | i | 11µM
O=C(COC(=O)CCc1ccccc1)Nc1ncc(Cl)cc1Cl | i | i | i | i | i | i
Cc1cc(Nc2ccc(Cl)cc2)n2cnnc2n1 | i | i | i | nt | i | i
Cc1c(C(=O)Nc2cccc(Cl)c2)c2ccccn2c1CCc1ccncc1 | i | i | i | i | i | i
Fc1ccccc1Cn1c(-c2ccccc2)nc2ccccc21 | i | i | i | nt | i | i
CC(=O)c1ccc(N(CC(=O)NC2CCS(=O)(=O)C2)S(=O)(=O)c2ccc(C)cc2)cc1 (centres undefined) | i | nt | nt | nt | i | i
CCC(=O)c1ccc(OCC(=O)OCC(=O)N2c3ccccc3CC2C)cc1 (centres undefined) | nt | i | i | nt | i | i
Cc1[nH]n(-c2ccccc2)c(=O)c1C=Nc1ccc(S(N)(=O)=O)cc1 | i | ? | i | i | i | i
CC(=O)N1c2ccccc2C(=O)C1N1CCN(c2cc(Cl)ccc2C)CC1 (centres undefined) | i | 7.9µM | ? | nt | i | i
O=C(c1cccc([N+](=O)[O-])c1)N1CCN(S(=O)(=O)/C=C/c2ccccc2)CC1 | i | 8.9µM | i | nt | i | i
Cc1cc(CNC(=S)Nc2cccc(Cl)c2Cl)nn1C | i | nt | i | i | i | i
Cc1cccc(N2CCN(S(=O)(=O)c3cc(Br)cc4c3N(C(=O)C3CC3)CC4)CC2C)c1 (centres undefined) | i | i | i | nt | i | i
CC(OC(=O)c1ccncc1)C(=O)Nc1cccc([N+](=O)[O-])c1 (centres undefined) | i | ? | i | i | i | i
O=C(CCc1ccccc1)NC(c1cccs1)c1cc(Cl)c2cccnc2c1O (centres undefined) | i | ? | i | i | i | i

Screening results from PubChem.
